# FMDV inh – High Throughput Screening for Foot and Mouth Disease Virus Antivirals; FMDV antiviral cell-based qHTS; 1.2% of 410,000 active; Potency, µM (doses to about 57.9 µM), inactives show at the highest dose activity change, negative = inhibition, actives largely listed as inhibitors; calls by dose curve; tested in HEK293T cells; further: read-out not given here; potency means the concentration at half of the fitted maximal effect; nearly all actives have a fitted effect of over 45% in size
# AmpC no deterg – qHTS Inhibitors of AmpC Beta-Lactamase (assay without detergent); AmpC nitrocefin hydrolysis, absorbance 480 nm, 0.0001% Triton; 0.52% of 330,000 active; P00811; AID 485341, 2010; Potency, µM (series often up to 57.1 µM), for inactives: top-dose activity change, negative = inhibition, most hits filed as inhibitors;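 further: potency means the concentration at half of the fitted maximal effect; plate controls were no compound for no effect and no enzyme for full effect; nearly all actives have a fitted effect of over 20% in size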
# Target sequence (P00811 whole entry, looked up): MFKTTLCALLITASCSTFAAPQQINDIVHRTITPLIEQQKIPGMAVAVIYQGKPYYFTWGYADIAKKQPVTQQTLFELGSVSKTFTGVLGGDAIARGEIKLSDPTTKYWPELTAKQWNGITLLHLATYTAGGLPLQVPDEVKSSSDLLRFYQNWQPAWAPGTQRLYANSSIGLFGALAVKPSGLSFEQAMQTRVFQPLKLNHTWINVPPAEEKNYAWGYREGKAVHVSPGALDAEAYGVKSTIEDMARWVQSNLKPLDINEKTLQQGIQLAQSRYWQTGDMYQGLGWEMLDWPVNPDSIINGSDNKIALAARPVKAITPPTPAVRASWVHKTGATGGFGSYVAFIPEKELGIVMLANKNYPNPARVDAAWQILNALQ
#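 20 mM phosphate pH 7.0 + 0.01% (detergent screen) or 0.0001% Triton X-100; 5.3 nM AmpC reagent; cpd preinc 15 min RT; nitrocefin (800 uM stock) to start; A480 q20 s × 4 min; Activity was normalised to no-enzyme and no-compound control wells.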
# HCV inhibitor – qHTS Assay for Inhibitors of Hepatitis C Virus (HCV); Huh7.5.1 HCVcc-Cre infection, luciferase reporter, 44 h; Potency, µM (highest dose often 41.8 µM), for the others: at the highest dose activity change, negative = inhibition, hits mostly inhibitors; 3.4% of 340,000 active; AID 651820, 2012; further: potency means the concentration at half of the fitted maximal effect
#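 Antiviral activity was scored by luciferase reporter output from cells infected with HCVcc-Cre (~0.5 moi) in presence of compound, 44 h infection period, cells seeded 1,000/well 4 h prior.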
# AmpC detergent – qHTS Inhibitors of AmpC Beta-Lactamase (assay with detergent) | AID 485294, 2010 | 0.041% of 370,000 active | AmpC hydrolysis of nitrocefin, absorbance 480 nm, 0.01% Triton | P00811 | Potency, µM (series often up to 114 µM), for inactives: top-dose activity change, negative = inhibition, actives largely listed as inhibitors;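 further: potency means the concentration at half of the fitted maximal effect; 0% = no-compound wells and -100% = no-enzyme wells; nearly all actives have a fitted effect of over 25% in size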
#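 AmpC (5.3 nM in the dispensed reagent) in 20 mM phosphate pH 7.0 with 0.01% (detergent screen) or 0.0001% Triton X-100 was preincubated with compounds for 15 min at room temperature. Nitrocefin was then added from an 800 uM solution, and hydrolysis was followed at 480 nm.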
# HCMV inh – qHTS Assay for inhibitors of the human cytomegalovirus (HCMV) | activity change, negative = inhibition, % at 57.5 µM | HFF cells, HCMV-luciferase reporter, 72 h; active compounds read low | AID 1259415, 2018 | 4.5% of 410,000 active; in the data active means activity change below about -60%; inconclusive means no clear call, values can overlap the other calls; inactive means above about -39%
#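 Inhibition of viral replication was scored as loss of reporter luminescence in HFFs infected with HCMV-luciferase (MOI 1 PFU/cell) for 72 h; compounds tested at 2 doses, normalized to buffer and Salinomycin controls.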
# The depositor's hits bear a star; ? = inconclusive; . = no result shown; + = active, no number; ! = not confirmed by another sample; [ ] = dose if it differs, or a comment. Compounds with a hit are over-represented: about 7.3% of the library has one in this group of screens. Unless noted, the call rests on the fitted dose curve; in most records, active means well fitted curve in the direction sought with a large enough effect; inconclusive means small, poorly fitted or top-dose-only effect, or another doubt; inactive means no such curve, though single readings can be large; an effect the other way counts as inactive or inconclusive. Unless noted, on the % scale 0 is the no-effect control and ±100 the full control effect.
SMILES,FMDV inh,AmpC no deterg,HCV inhibitor,AmpC detergent,HCMV inh
COc1ccc(CN(CCC(c2ccc3c(c2)OCO3)c2ccccc2OC)C(C)=O)cc1 (stereo not drawn),?,.,.,-5%,-10
Cc1ccc(NS(=O)(=O)c2ccc(C)c(NC(=O)c3ccc(S(=O)(=O)N4CCCCCC4)cc3)c2)c(C)c1,-18%,.,.,.,-64*
Cc1cccc2nc(-c3ccccn3)c(Nc3ccccc3)n12,?,.,.,20%,-82*
CC1(C(=O)NCCc2c[nH]c3ccccc23)CCN1CC1CCCCC1 (stereo not drawn),-22%,.,.,.,-64*
Cc1ccc(N2CC(C(=O)Nc3nc4ccc(S(C)(=O)=O)cc4s3)CC2=O)cc1 (stereo not drawn),-7%,7%,-10%,?,-36
COc1cc2c(cc1O)C[C@H]1NCCc3cc4c(c-2c31)OCO4,0%,-7%,11%[8.37 µM],?,-84*
CC(=O)c1c(N2CCOCC2)[nH]c(-c2ccccc2)nc1=S,-23%,-26%,1%,-14%,56
O=C(COC(=O)c1ccccc1C(=O)c1ccc(Cl)cc1)NCc1ccccc1,-17%,-1%,-12%,-17%,-32
Cc1c(C(=O)N2CCCC2)sc2ncnc(NCCN(C)C)c12,-12%,.,.,.,.
O=C(Nc1nnc(S(=O)(=O)N2CCCc3ccccc32)s1)c1ccccc1,0%,.,.,18%,2
O=C(Nc1ccc(Br)c(C(F)(F)F)c1)c1ccc(C(F)(F)F)cc1,-22%,-58%,?,0%,-97*
COc1cc(-c2cc(OC)c3c(C)oc(C)c3c(=O)c2)ccc1OC(=O)c1ccc(C)cc1,?,.,.,20%,12
Cc1cc(Br)c(NC(=O)CCl)c(Br)c1,?,-4%,-15%,-3%,-66*
O=S(=O)(c1ccccc1C(F)(F)F)N1CCN(c2ncnc3sccc23)CC1,?,-21%,?,.,?
Cc1ccc(NC(=O)CN2C(=O)C3C4C=CC(C4)C3C2=O)cc1S(=O)(=O)N(C)C (stereo not drawn),-5%,-24%,16%,-3%,-103*
CCCCOc1ccc(CNC(=O)CCCN2C(=O)CSc3c2c(C)nn3-c2ccccc2)cc1,-16%,.,.,16%,-70*
COc1ccc(-c2cc(C(=O)OCC(=O)N(C)C3CCS(=O)(=O)C3)c3ccccc3n2)cc1OC (stereo not drawn),-15%,216%,3.2µM*,-8%,-23
COc1ccc(S(=O)(=O)Nc2ccc(S(=O)(=O)Nc3ccc(F)cc3)cc2)cc1C,37%,-9%,?,-4%,-10
Cc1nc2c(OCc3ccc(C#N)cc3)cccn2c1N(C)C(=O)CCC1CCCC1,22µM*,.,.,.,-8
Cc1cccc(CC2C(=O)Nc3ccccc32)c1 (stereo not drawn),-4%,.,.,21%,-70*
CC(C)CCN1C(=O)c2cccc3c(N)ccc(c23)C1=O,61%,.,?,.,89
CCOC(=O)N1CCN(C(=O)C2c3cc(OC)c(OC)cc3C(=O)N3CCc4ccccc4C23)CC1 (stereo not drawn),-19%,176%,2%,?,-4
COC(=O)c1c(C)sc(-c2c(-c3cccc(Cl)c3)[nH]c3c2c(=O)[nH]c(=O)n3C)c1O,?,.,.,4%,21
Cc1ccc(C(CNS(=O)(=O)c2ccc(Br)cc2)N2CCN(C)CC2)cc1 (stereo not drawn),-12%,64%,8.9µM*,-9%,-30
CCOC(=O)c1cccc(NS(=O)(=O)c2ccc(NC(C)=O)cc2)c1,-23%,-21%,2%,4%,-88*
SMILES,FMDV inh,AmpC no deterg,HCV inhibitor,AmpC detergent,HCMV inh
CCOc1cc(CNc2ccc(N3CCOCC3)cc2)cc(Br)c1OCC,?,146%,?,-13%,-3
Cc1ccc(Nc2nc(-c3sc(N)nc3C)cs2)cc1,23%,-6%,-9%,-8%,58
CC(/C=N/NC(=O)CSc1nnc(SCc2ccccc2)s1)=C\c1ccco1,3%,?,4%,-7%,-18
CC(C)(C)NC(=O)CCN(/N=C/c1ccc([N+](=O)[O-])o1)C1=NS(=O)(=O)c2ccccc21,?,-5%,?,-3%,-95*
COc1ccc(Nc2nc3c(S(=O)(=O)c4ccc(Br)cc4)nnn3c3ccsc23)c(OC)c1,-18%,.,.,20%,-17
CC(C)OC(=O)N(C)C[C@@H]1OCc2cnnn2CCCC(=O)N([C@@H](C)CO)C[C@@H]1C,-2%,.,.,.,5
COc1cc(/C=C/c2nc(N)nc(-c3ccccc3O)n2)cc(OC)c1OC,?,136%,-3%,-13%,12
OCCCc1cn(Cc2ccccc2)c2ccccc12,-1%,16%,-1%,?,20
CC(=O)Nc1sc2c(c1C#N)CCCC2,38%,.,11µM*,2%,49
COc1ncccc1C(=O)NC1CCCc2c1cnn2-c1ccc(C)c(C)c1 (stereo not drawn),-40%,107%,?,-8%,-23
CC(C)=CCCC(C)CN1CCC(N2CCC(C(=O)N3CCCC3)CC2)CC1 (stereo not drawn),?,-1%,2.5µM*,-10%,?
COc1cc(OC)nc(-n2ncc(Br)c(Br)c2=O)n1,10µM*,-22%,4µM*,-5%,-105*
COc1cc(/C=C/c2nc(-c3ccccc3O)n[nH]2)cc(OC)c1OC,?,31%,11µM*,-7%,1
COc1cccc2cc(C(=O)Nc3ccc(CC(=O)O)cc3)c(=O)oc12,?,.,.,-1%,-72*
OCCNc1ncnc2c1c(-c1ccccc1)c(-c1ccccc1)n2Cc1ccco1,-4%,137%,?,-3%,-63*
COc1cc(Cl)c(C)cc1NC(=O)Cc1cccs1,12%,-47%,3.5µM*,?,-19
Cc1nc(N2CCN(c3ccccn3)CC2)c2c(C)c(C(=O)N3CCN(c4ccccc4F)CC3)sc2n1,?,71%,32µM*,4%,14
O=C(CCc1c[nH]c2ccccc12)N=Nc1c(O)[nH]c2ccccc12,-9%,32µM*,-11%,-6%,0
Cc1cccc(NC(=O)c2ccc(N(C)C3CCCCC3)c([N+](=O)[O-])c2)n1,?,-45%,14µM*,-6%,?
Cc1cc(C)cc(N(CC(=O)Nc2ccccc2-c2ccccc2)S(=O)(=O)c2ccccc2)c1,0%,-15%,14%,-4%,-22

# Compound activity: PubChem, National Center for Advancing Translational Sciences (NCATS)
